Laboratory results: PubChem BioAssay (NCI)
This is part of a sample that, as a whole, favours compounds with a hit. Of some 83,000 tested, about 20% had one in any assay.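 Values shown are percent growth following 48 h exposure of cells in 96-well plates to a single concentration of compound; below 10 was considered active.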 A number with no mark means an inactive call. The source made the active and inactive calls.

How the values were obtained:
Test in all cases: NCI-60 one-dose screen, 48 h (100 = growth as untreated, 0 = no growth, -100 = all killed)
HCT-15 colon = conditions: 10 µM unless noted
HT29 colon = conditions: 10 µM unless noted
SNB-75 CNS = conditions: 10 µM unless noted
U251 CNS = conditions: 10 µM unless noted
PC-3 prostate = conditions: 10 µM unless noted
SK-MEL-5 melanoma = conditions: 10 µM unless noted
UACC-62 melanoma = conditions: 10 µM unless noted
SK-MEL-28 melanoma = conditions: 10 µM unless noted
LOX IMVI melanoma = conditions: 10 µM
SNB-19 CNS = conditions: 10 µM unless noted

SMILES	growth (HCT-15 colon)	growth (HT29 colon)	growth (SNB-75 CNS)	growth (U251 CNS)	growth (PC-3 prostate)	growth (SK-MEL-5 melanoma)	growth (UACC-62 melanoma)	growth (SK-MEL-28 melanoma)	growth (LOX IMVI melanoma)	growth (SNB-19 CNS)
Cc1ccc(C(=O)CSc2nc3ccc(F)cc3c(=O)n2-c2ccc(Cl)cc2)cc1	59.2%	49.9%	-19.4% (active)	19.6%	25.9%	68.1%	71.4%	77.2%	–	–
Cc1ccc(C(=O)CSc2nc3ccc(C)cc3c(=O)n2-c2ccc(F)cc2)cc1	84.6%	72.5%	7.91% (active)	28.7%	74%	72%	86.1%	88.1%	72.9%	–
CC(=O)Nc1cccc(Nc2nc(NCc3ccccc3)c3ccccc3n2)c1	-87.1% (active)	-86.5% (active)	-93.8% (active)	-76.4% (active)	-73.2% (active)	-98.2% (active)	-97.8% (active)	-95.9% (active)	–	–
COc1ccc(-c2nc3cc(C)ccc3n2CC(=O)N=Nc2c(O)[nH]c3ccc(OC)cc23)cc1	-86.5% (active)	-20% (active)	–	-80.2% (active)	-52.4% (active)	-95.9% (active)	-86.5% (active)	-97.8% (active)	-98% (active)	4.91% (active)
CC(C)c1sc(NC(=O)c2cc(NC(=O)c3cc(NC(=O)c4nccn4C)cn3C)cn2C)nc1C(=O)NCCCN(C)C	104%	90.7%	–	30.2%	46%	73.5%	66.3%	99%	29.8%	48.1%
Cn1cc(-c2cc(N)n3nc(-c4cn(C)c5ccc(Cl)cc45)cc3n2)c2ccccc21	100%	105%	89%	103%	110%	98.5%	98.2%	97.4%	–	–
S=C(Nc1ccccc1)Nc1ccc(OCc2nc3ccccc3[nH]2)cc1	29.5%	25.4%	27.4%	34.5%	42%	49.1%	33.6%	61.6%	–	–
O=c1[nH]n(C(=S)N/N=C/c2ccccc2Cl)c(=O)c2ccccc12	-41.3% (active)	0.552% (active)	52.1%	-46.5% (active)	22.6%	5.82% (active)	-65.4% (active)	-26.3% (active)	–	–
CCN1C(=O)N(CC)C2NNC(Sc3c(C(=O)O)c4ccccc4n(C4CCCC4)c3=O)=NC21 (centres undefined)	14.7%	0.444% (active)	20.9%	8.79% (active)	36.3%	13.8%	47.4%	54.8%	–	–
CC1(c2cc3cc(Br)ccc3oc2=O)NC(=O)c2c(/C=C/C(=O)OC3CC4CCC3(C)C4(C)C)cccc2N1 (centres undefined)	82.9%	88.7%	–	69.8%	36.5%	74.5%	79.8%	86.5%	84.5%	72%
COc1ccc(C(=O)/C=C/c2ccc3ccccc3c2)cc1S(N)(=O)=O	-87.1% (active)	-26.5% (active)	-15.5% (active)	-96.3% (active)	-11.9% (active)	–	-55.6% (active)	-41.5% (active)	-89.1% (active)	–
O=C(NNc1nc2cc(F)ccc2n2c(C(=O)N3CCN(C4CC4)CC3)ccc12)c1ncccn1	10.5%	39%	73.3%	16.8%	49%	–	9.28% (active)	30.8%	13.7%	–
CN1C(=O)/C(=C/c2ccc(C(=O)Nc3ncc(Cc4ccc(Cl)cc4Cl)s3)cc2)SC1=S	25.7%	19.7%	–	72.7%	38.9%	17.1%	8.83% (active)	41%	29.7%	66.6%
CN(C)CCOc1ccc(C(=O)C2[C@H](c3ccc(Cl)cc3)[C@@H](c3ccccc3)NC23C(=O)Nc2ccc(Br)cc23)cc1 (some centres undefined)	-81.5% (active)	-85.7% (active)	–	-93.2% (active)	-3.48% (active)	-16.1% (active)	43.3%	37.6%	-100% (active)	54.1%
COc1ccc(C2=NN(C(C)=O)C(c3ccc(OCc4ccc(Cl)cc4)c(OC)c3)C2)cc1OC (centres undefined)	27.9%	40.1%	61.3%	46.8%	23.6%	-9.52% (active)	34%	56.8%	–	–
CC1(c2cc3cc(Cl)ccc3oc2=O)NC(=O)c2c(/C=C/C(=O)OC3CC4CCC3(C)C4(C)C)cccc2N1 (centres undefined)	66.4%	60.9%	–	52.5%	25.7%	61.2%	62.6%	75.4%	78.9%	52.9%
CCOC(=O)/C=C/c1cccc2c1C(=O)NC(C)(c1cc3cc(Cl)ccc3oc1=O)N2 (centres undefined)	20.9%	32.5%	–	33.9%	17.4%	10.2%	13.4%	53.9%	22.2%	33.8%
C=C1CC[C@@H]2[C@]3(C)COC(c4cn(-c5ccccc5)nc4-c4cccc([N+](=O)[O-])c4)O[C@@H]3CC[C@@]2(C)[C@@H]1C/C=C1/C(=O)OC[C@H]1O (some centres undefined)	-74.2% (active)	-59.7% (active)	109%	-73.9% (active)	16.5%	-99.6% (active)	-71.7% (active)	-47.9% (active)	–	–
O=C(c1ccc(OCCN2CCOCC2)cc1)C1[C@H](c2ccc(Cl)cc2)[C@@H](c2ccccc2)NC12C(=O)Nc1ccc(Br)cc12 (some centres undefined)	8.44% (active)	-76.6% (active)	–	22.6%	3.86% (active)	47.3%	38.5%	44.1%	-75.2% (active)	37.4%
COc1cccc(COc2ccc(NC(=O)Nc3ccc(Cl)c(C(F)(F)F)c3)cc2)c1	11.8%	43.5%	32.1%	31.8%	16.3%	-77% (active)	38%	69.6%	–	–
COc1ccc2c(c1)c(-c1cc3nc(-c4cn(C)c5ncc(Br)cc45)cc(N)n3n1)cn2C	-48% (active)	-88.5% (active)	–	-57.3% (active)	-19.5% (active)	-88.1% (active)	-82.2% (active)	-92.8% (active)	-100% (active)	-16.9% (active)
CCCSc1nc(Nc2ccc(S(N)(=O)=O)cc2)c(C#N)c(-c2ccc(Cl)cc2)n1	21.7%	33.6%	–	-14.8% (active)	64.3%	55.9%	31.1%	73.8%	-96.3% (active)	28.2%
COc1ccc(-c2ccnc(SCc3cc4cc(OC)ccc4[nH]c3=O)n2)cc1	10.5%	19.9%	–	22.7%	23.8%	-3.59% (active)	16.4%	36.5%	18.7%	36.3%
Cn1cc(-c2cc3nc(-c4cn(C)c5ncccc45)cc(N)n3n2)c2cc(Cl)ccc21	-64.5% (active)	-55.6% (active)	–	-79.7% (active)	-82.1% (active)	-99.4% (active)	-99.6% (active)	-99.9% (active)	-100% (active)	-88.1% (active)
CC(=O)OC[C@@]1(C)C2CC[C@]3(C)C(CC=C4C5CC(C)(C)CC[C@]5(C(=O)Nc5ccc(C)cc5)CC[C@]43C)[C@@]2(C)C[C@@H](OC(C)=O)[C@@H]1OC(C)=O (some centres undefined)	35.1%	30.6%	57%	40.7%	34.3%	7.75% (active)	48.2%	77.1%	–	–
C=C1CCC2C3(C)COC(c4ccco4)OC3CCC2(C)C1CC(Sc1ccccc1)C1=CCOC1=O (centres undefined)	3.97% (active)	8.59% (active)	–	31.9%	50.2%	63.4%	30.2%	56.1%	-96.1% (active)	86.2%
COc1ccc2c(c1)c(-c1cc3nc(-c4cn(C)c5ncccc45)cc(N)n3n1)cn2C	-57.7% (active)	-95.5% (active)	–	-67% (active)	-1.31% (active)	-100% (active)	-89.8% (active)	-97.2% (active)	-100% (active)	22.3%
Cc1ccc(Cc2cnc(NC(=O)c3ccc(/C=C4\SC(=S)N(C)C4=O)cc3)s2)cc1	18.7%	23.8%	–	62.3%	37.3%	19.4%	25.1%	42.1%	34.3%	53.8%
O=C(Cn1c(/C=C/c2ccccc2)nc2ccccc2c1=O)Nc1ccc(Cl)cc1	78%	75.5%	–	20.1%	72.6%	103%	90.4%	108%	25.4%	52.8%
